What is called % Inhibition is the relative decrease from the control value, in per cent.

The record followed here is article PMC4552634, “A New Set of Chemical Starting Points with Plasmodium falciparum Transmission-Blocking Potential for Antimalarial Drug Discovery” (PLoS ONE, 2015).

Screen size: about 13,000 compounds; about 3,200 (25%) showed an effect of 50% or more. This is one part of the list.

The test has as its system P. falciparum stage V gametocytes. Further details: BacTiter-Glo ATP luminescence viability of purified stage V gametocytes in 384-well plates, per cent inhibition versus DMSO. As to conditions: 48 h, 5 µM; inhibitor.
With `O=C(Nc1ccc(Cl)cc1)Nc1ccc(Cn2ncc(N3CCCNCC3)c(Cl)c2=O)cc1` [TCMDC-133331], the “% Inhibition” value turned out to be -14.26%.

Turning to `CCCC(C)Nc1nc(C)cc(N[C@@H](Cc2ccccc2)C(=O)Nc2ccccc2)n1` (stereo partly drawn) [TCMDC-134767], the “% Inhibition” value is reported as -30.62%.

As to `COc1ccc(-c2ccc(CNCc3ccc(F)cc3)cc2)cc1S(=O)(=O)NCCN1CCCC1` [TCMDC-132282], the “% Inhibition” value is 111.7%.

As to `CC(C)NC(=O)c1cccc(-c2cccc(OCCN3CCSCC3c3ccccc3)c2)c1` (stereo not drawn) [TCMDC-134384], the “% Inhibition” value is listed as 34.28%.

With `O=C(C1CC1c1ccccc1)N(Cc1ccc(-c2ccc(CNCCc3ccccc3)cc2)cc1)C1CCNCC1` (centres unmarked) [TCMDC-141443], the “% Inhibition” value is 108.5%.

With `CN(C)c1ccc(N2C(N)=NC(N)=NC23CCCC3)cc1` [TCMDC-123607], the “% Inhibition” value is given as 9.069%.

`O=C1C[C@@H]([S+]([O-])Cc2nccs2)N1CCOCCCCCCc1ccc(Cl)cc1` (some centres unmarked) [TCMDC-139269]: the “% Inhibition” value is on record as 27.24%.

With `CO/C(=C\C=C\c1cc2cc(Cl)c(Cl)cc2[nH]1)C(=O)NCCCN1CCCC[C@@H]1C` [TCMDC-139059], the “% Inhibition” value is 70.67%.

As for `CC(CN1CCN(C)CC1)C(=O)Nc1ccc(-c2ccc(-c3nc4ccccc4[nH]3)s2)cc1` (centres unmarked) [TCMDC-137140], the “% Inhibition” value was 86.65%.

As to `CCOc1ccc(C(=O)N2CCOC(CCN3CCC(c4ccccc4)CC3)(c3ccc(Cl)c(Cl)c3)C2)cc1` (stereo not drawn) [TCMDC-135344], the “% Inhibition” value was -65.78%.

`Cc1ccc(CNC(=O)[C@H](CC(C)C)Nc2cc(C)nc(NCc3ccccc3C)n2)cc1` [TCMDC-134910]: the “% Inhibition” value is -39.78%.

For `NC(=O)c1c(Cl)nc2ccccc2c1Cl` [TCMDC-131373], the “% Inhibition” value is reported as -0.4742%.

On to `COc1ccc(Nc2ncc3c(-c4cccc(NC(=O)Cc5ccc(F)cc5)c4)c[nH]c3n2)cc1OC` [TCMDC-135252], for which the “% Inhibition” value was -55.08%.

Consider `COc1ccccc1N(C)CCNc1cc(C)nc(Nc2ccccc2)n1` [TCMDC-133455], for which the “% Inhibition” value is listed as -20.01%.

In the case of `COc1ccccc1N=C1SC(=Cc2cn(CC(=O)N3CCCc4ccccc43)c3ccccc23)C(=O)N1C1CCCCC1` [TCMDC-124809], the “% Inhibition” value turned out to be 13.24%.

Regarding `O=C(Nc1ccc(Cl)c(C(F)(F)F)c1)c1ccc(Cl)c([N+](=O)[O-])c1` [TCMDC-125647], the “% Inhibition” value is -24.24%.

Take `CCc1nc2ccc(C(=O)OC)nc2n1Cc1ccc2oc(-c3ccccc3N)c(Br)c2c1` [TCMDC-131989]: the “% Inhibition” value is given as 82.84%.

On to `COc1ccc2c(c1)OC(C)(C)CC2=NOS(=O)(=O)c1ccc(C)cc1` [TCMDC-131772], for which the “% Inhibition” value is recorded as -0.3703%.

For `COc1ccc2ncc(Cl)c(N3CCC(CCNCc4ccc5c(n4)NC(=O)CS5)CC3)c2c1.Cl` [TCMDC-141958], the “% Inhibition” value turned out to be 0.05948%.

As for `CNC(=O)c1cc(Nc2nnc(-c3ccc(C)c(S(=O)(=O)NC4CCCCC4)c3)c3ccccc23)ccc1OC` [TCMDC-125661], the “% Inhibition” value is -9.997%.

In the case of `Cn1cnnc1Sc1ccc(CN2CCOc3ccc(C4=CCCCC4)cc3C2)o1` [TCMDC-124661], the “% Inhibition” value is given as -23.49%.

Regarding `O=C(NC1CCN(Cc2ccccc2)CC1)c1csc2nc(-c3ccc(Cl)cc3)cn12` [TCMDC-133071], the “% Inhibition” value was determined as -8.625%.

In the case of `CCOc1ccc(-c2nonc2NC(=O)CC(C)C)cc1OCC` [TCMDC-125196], the “% Inhibition” value is on record as 42.86%.

For `Cn1nc(-c2cccc(CN[C@@H]3CCc4ccc(O)cc43)c2)c2cnc(NCCCN3CCCC3)nc21` [TCMDC-135035], the “% Inhibition” value turned out to be 59.7%.

With `O=C(Nc1ccc2c(c1)CCC2)c1ccc(N2CCN(c3ccncc3)CC2)cc1` [TCMDC-135127], the “% Inhibition” value was 32.87%.

As to `FC(F)(F)c1ccc2[nH]c(-c3ccc(-c4ccc(CNCCN5CCNCC5)cc4)s3)nc2c1` [TCMDC-132862], the “% Inhibition” value was determined as 105.5%.

For `CS(=O)(=O)NCCCNCc1ccc(-c2cccc(-c3nc4ccc(C(F)(F)F)cc4[nH]3)c2)cc1` [TCMDC-133087], the “% Inhibition” value is 6.297%.

As to `Cc1ccc(CON2C(N)=NC(N)=NC2(C)C)cc1C` [TCMDC-131660], the “% Inhibition” value is 9.174%.

In the case of `CCN(CC)CCOC(=O)c1ccc(NC(=O)c2cc(-c3ccc(C)cc3)nc3ccccc23)cc1` [TCMDC-124019], the “% Inhibition” value is 1.245%.

For `CC(=O)c1ccc(NC(=O)CSc2nc(-c3ccccc3Cl)ns2)cc1` [TCMDC-124545], the “% Inhibition” value is given as -8.871%.

Regarding `O=C(NCCC1CCN(CCc2c[nH]c3ccccc23)CC1)Nc1ccc(Cl)c(Cl)c1` [TCMDC-139151], the “% Inhibition” value is listed as 31.54%.

For `O=C(Nc1ccc(N2CCN(Cc3ccccc3Cl)CC2)cc1)c1ccc([N+](=O)[O-])o1` [TCMDC-125230], the “% Inhibition” value is 2.358%.

With `Cc1ccc(Nc2nc(N/N=C/c3cccc([N+](=O)[O-])c3)nc(Nc3ccccc3)n2)c(C)c1` [TCMDC-124206], the “% Inhibition” value is recorded as 1.923%.

Take `Cc1ccc2[nH]c3c(c2c1)CC(C(=O)NCCC(C)C)NC31CCN(Cc2ccccc2)CC1` (centres unmarked) [TCMDC-141090]: the “% Inhibition” value is recorded as 28.05%.

With `O=C(Nc1ccc(-c2ccccc2)s1)N[C@H]1CCN(Cc2ccc(OCCCN3CCCCC3)cc2)C1` [TCMDC-141789], the “% Inhibition” value is given as 86.03%.

In the case of `COc1ccc(NC(=O)NC2CCN(CCCOc3cc(C)nc4ccccc34)CC2)cc1OC` [TCMDC-136281], the “% Inhibition” value was found to be 77.42%.

Take `O=C(C1CC1)N1c2ccccc2CCc2ccccc21` [TCMDC-123880]: the “% Inhibition” value is given as 17.87%.

With `CC(NC(=O)c1ccc(O)c(-c2ccc(Cl)c(Cl)c2)c1)C(=O)NCCN1CCCCC1` (centres unmarked) [TCMDC-140857], the “% Inhibition” value stood at 27.12%.

Turning to `CCN1CCC(N(Cc2ccc(-c3ccc(C(F)(F)F)cc3)cc2)C(=O)Cn2c(CCc3cccc(F)c3F)cc(=O)c3ccc(OCc4ccccc4)cc32)CC1` [TCMDC-141292], the “% Inhibition” value was 107.3%.

For the compound `COc1cccc2cc(C(=O)N[C@@H](CC(C)C)C(=O)NC(/C=N/NC(=O)c3ccccc3)CCc3ccccc3)oc12` (stereo partly drawn) [TCMDC-135434], the “% Inhibition” value was -2.183%.

For the compound `O=C(NCCCCCN1CCC(c2c[nH]c3ccccc23)CC1)c1ccc(-c2ccccc2)nc1` [TCMDC-139157], the “% Inhibition” value is -73.03%.

Regarding `CCOc1ccc2nc(C)cc(NN=Cc3ccccc3Cl)c2c1` [TCMDC-142090], the “% Inhibition” value is 95.12%.

Consider `Cc1ccc(C(=O)Nc2ccc(Nc3ccnc4cc(-c5nccs5)ccc34)cc2O)cc1` [TCMDC-138298], for which the “% Inhibition” value stood at 75.39%.

In the case of `C#CCOc1ccc(CC(C)NCC(O)c2cccc(C(F)(F)F)c2)cc1` (stereo not drawn) [TCMDC-131480], the “% Inhibition” value is 12.31%.
